Test results as given in PMC5540273 (PLoS ONE, 2017).

Tested on: PAK3
Details: concentration: 1 μM, replicates: in singlicate; n = 1
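Further: KINOMEscan kinase panel screen.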

Cl.c1ccc(-c2ccc3c(Nc4ccc5[nH]ccc5c4)ccnc3c2)nc1 [GW440138] and Cl.c1ccc(-c2ccc3c(Nc4ccc5[nH]ncc5c4)ccnc3c2)nc1 [GW440137] are the same in “%Inh” value: 0% for the first, 0% for the second.

First: O=C(Nc1ccccc1F)NC1CCN(c2ccnc(Nc3ccc(F)cc3)n2)CC1 [GSK1379800]
Second: Cc1ccc(C)c(NC(=O)NC2CCN(c3ccnc(Nc4ccc(F)cc4)n3)C2)c1 (centres unmarked) [GSK1379720]
The “%Inh” value of the first is lower: 0% for the first, 14% for the second.

Going from Cc1cccc(NC(=O)Nc2ccc(Oc3ncnc4ccn(C)c34)cc2)c1 to COC(=O)Nc1nc2ccc(Oc3ccc(NC(=O)Nc4cc(C(F)(F)F)ccc4F)cc3)cc2n1C.Cl [GW692089], the “%Inh” value rises from 0% to 6%.

Compared with COc1cccc(C2=C(Nc3ccc(Cl)c(C(=O)O)c3)C(=O)NC2=O)c1 [SB-390769], COc1cccc(-c2ccc3c(NC(=O)C4CC4)n[nH]c3n2)c1 [SB-710903] is higher in “%Inh” value: 0% for the first, 1% for the second.

Compared with CN1CCN(CCCNc2nccc(-c3c(-c4ccc(F)cc4)nn4cc(C(F)(F)F)ccc34)n2)CC1 [GW621581], CCCCc1nn2ncccc2c1-c1ccnc(Nc2ccc(N3CCN(C)CC3)cc2)n1 [GW684941] is lower in “%Inh” value: 30% for the first, 0% for the second.

Compared with COCCOCCOc1cc2ncc3c4ccc(C#N)cc4[nH]c3c2cc1OC, COc1cc(Nc2ncc3c(C)nc(-c4cc5ccccc5[nH]4)n3n2)cc(OC)c1OC [GW869516] is higher in “%Inh” value: 21% for the first, 69% for the second.

First: O=C(Nc1cccc(-c2nn3ncccc3c2-c2ccnc(Nc3ccccc3)n2)c1)c1c(F)cccc1F [GSK198271]
Second: CCS(=O)(=O)c1ccc(OC)c(Nc2nccc(-c3c(-c4cccc(NC(=O)c5c(F)cccc5F)c4)nn4ncccc34)n2)c1 [GSK326180]
The “%Inh” value of the first is higher: 31% for the first, 14% for the second.

First: c1ccc(-c2n[nH]cc2Nc2ccnc3ccccc23)nc1 [GW694077]
Second: CN(C)Cc1ccc(-c2ccc3c(Nc4ccc(Oc5ccccn5)cc4)ccnc3c2)o1 [GW567148]
The “%Inh” value of the first is lower: 1% for the first, 22% for the second.

First: Cn1cc(-c2ccc3c(c2)CCN3C(=O)Cc2cccc(Cl)c2)c2c(N)ncnc21 [GSK2606590]
Second: CCc1ccc(-c2ccc3c(c2)-c2c(cnn2C)S(=O)(=O)N3C)cc1
The “%Inh” value of the first is higher: 46% for the first, 0% for the second.

First: CC(C)(C)c1ccc2nccc(Nc3cccc(O)c3)c2c1 [GW856795]
Second: CN1CCN(Cc2cccc(-c3ccc4c(Nc5ccc(Oc6ccccc6)cc5)ccnc4c3)c2)CC1 [GW578342]
The “%Inh” value of the first is lower: 0% for the first, 29% for the second.

Going from COc1cc(Nc2nccc(N3CCC(NC(=O)Nc4cccc(C(C)=O)c4)C3)n2)cc(OC)c1OC (centres unmarked) [GSK1379753] to COc1cc(Nc2nccc(-c3c(-c4cccc(NC(=O)c5c(F)cccc5F)c4)nn4ncccc34)n2)cc(OC)c1OC [GSK327238], the “%Inh” value falls from 100% to 36%.

Compared with O=C(Nc1n[nH]c2nc(-c3ccc(O)cc3)ccc12)C1CC1 [SB-710363], O=C(NC1CCN(c2ccnc(Nc3ccc(F)cc3)n2)C1)c1cc2ccccc2s1 (centres unmarked) [GSK1379716] is higher in “%Inh” value: 0% for the first, 19% for the second.

Going from c1ccc(-c2cnc3nccnn23)cc1 [AH20685] to Cl.Cl.NCC(NC(=O)c1cc(-c2ccccc2)c(-c2ccnc3[nH]ccc23)s1)c1ccccc1 (centres unmarked) [GSK1321561], the “%Inh” value rises from 2% to 30%.

Going from NCCCC(NC(=O)c1cc(Br)c(-c2ccnc3[nH]ccc23)s1)c1ccccc1.O=C(O)C(F)(F)F.O=C(O)C(F)(F)F (centres unmarked) [GSK1287544] to O=C(O)C(F)(F)F.O=C(O)C(F)(F)F.O=c1[nH]ccc2nc(N[C@@H]3CCCNC3)nc(Nc3ccc(S(=O)(=O)N4CCOCC4)cc3)c12 [GSK2177277], the “%Inh” value rises from 67% to 100%.

Compared with CCn1c(-c2nonc2N)nc2c(C#CC(C)(C)O)ncc(OCCCCN)c21.O=C(O)C(F)(F)F.O=C(O)C(F)(F)F [GSK507274], C[C@@H](Oc1cc(-n2cnc3cc(-c4ccnc(NCCS(C)(=O)=O)c4)ccc32)sc1C(N)=O)c1ccccc1Cl [GSK907232] is lower in “%Inh” value: 49% for the first, 26% for the second.

Going from Clc1ccc(-c2nn3ncccc3c2-c2ccnc(Nc3ccc4c(c3)OCCO4)n2)cc1 [GW829116] to O=C(Nc1cccc(-c2nn3ccccc3c2-c2ccnc(Nc3cccc(F)c3)n2)c1)c1c(F)ccc(F)c1Cl [GSK357952], the “%Inh” value rises from 0% to 16%.
